MOR-DOR inv ag: mu-delta opioid heterodimer inverse agonism | 0.21% of 340,000 active | cell-based MOR-DOR heterodimer luminescence | inhibition, % at 9.3 µM | P35372+P41143; in the data active means inhibition above about 22%, passing the limit was not always enough;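 further: 0% = cells with DMSO and 100% = wells without cells with DMSO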
Target sequence (P35372 whole entry, looked up): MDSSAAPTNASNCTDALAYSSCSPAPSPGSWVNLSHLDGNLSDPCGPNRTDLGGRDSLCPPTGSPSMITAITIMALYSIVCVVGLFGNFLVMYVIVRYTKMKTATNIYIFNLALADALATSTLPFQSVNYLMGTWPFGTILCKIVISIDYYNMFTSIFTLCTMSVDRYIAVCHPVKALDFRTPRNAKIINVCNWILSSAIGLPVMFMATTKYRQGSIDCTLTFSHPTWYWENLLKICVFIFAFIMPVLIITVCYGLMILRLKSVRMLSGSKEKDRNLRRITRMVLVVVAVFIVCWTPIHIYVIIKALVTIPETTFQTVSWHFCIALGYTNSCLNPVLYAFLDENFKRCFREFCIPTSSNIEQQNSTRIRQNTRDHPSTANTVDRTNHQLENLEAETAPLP
Target sequence (P41143 whole entry, looked up): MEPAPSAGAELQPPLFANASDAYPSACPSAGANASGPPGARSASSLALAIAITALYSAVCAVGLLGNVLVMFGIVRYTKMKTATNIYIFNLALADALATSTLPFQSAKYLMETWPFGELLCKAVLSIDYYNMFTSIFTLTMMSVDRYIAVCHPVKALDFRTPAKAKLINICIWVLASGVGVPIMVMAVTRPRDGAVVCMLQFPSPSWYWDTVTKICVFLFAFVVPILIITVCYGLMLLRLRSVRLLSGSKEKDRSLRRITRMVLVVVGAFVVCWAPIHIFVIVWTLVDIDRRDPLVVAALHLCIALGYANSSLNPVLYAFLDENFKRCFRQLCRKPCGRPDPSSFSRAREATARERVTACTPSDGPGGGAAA
HTR5A inv ag: HTR5A inverse agonism, opioid heterodimer counter-screen. inhibition, % at 9.3 µM. HTR5A cell line, luminescence. 0.083% of 340,000 active. AID 504634. P47898; in the data active means inhibition mostly above about 23%, no sharp cut-off; inactive means mostly below about 18%;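 further: 0% = cells with DMSO and 100% = no-cell wells with DMSO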
HTR5A ag: HTR5A agonism, opioid heterodimer counter-screen. P47898. HTR5A agonist assay, luminescence, cell-based. activation, % at 9.3 µM. 0.61% of 340,000 active. AID 504692; in the data active means activation mostly above about 9.5%, no sharp cut-off; inactive means mostly below about 7.6%;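 further: 0% = cells with vehicle only and 100% = reference agonist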
MOR-DOR ag: agonists of human mu-delta opioid receptor heterodimerization | P35372+P41143 | cells, OPRM1-OPRD1 heterodimerization, luminescence | activation, % at 9.3 µM | 0.3% of 340,000 active; in the data active means activation above about 18%;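 further: 0% = vehicle-treated cells and 100% = reference agonist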
Numbers without * were called inactive. Shown are actives, neighbours in structure and some others; about 1.1% of the full set was active somewhere.

How did COc1ccc(C(=O)CC(=O)c2ccc(C(C)(C)C)cc2)cc1 do in these assays?
MOR-DOR inv ag: -3; HTR5A inv ag: -3; HTR5A ag: 2; MOR-DOR ag: 1

What do the screens show for `Cc1ccc(C(=O)N/C(=C/c2cccs2)C(=O)NCCc2c[nH]c3ccccc23)cc1`?
MOR-DOR inv ag: 8; HTR5A inv ag: -24; HTR5A ag: 14*; MOR-DOR ag: -1

How did CC(C)N(C(=O)CSc1nc2ccccc2n1Cc1ccccc1)C(C)C do in these assays?
MOR-DOR inv ag: 4; HTR5A inv ag: -23; HTR5A ag: 10.0*; MOR-DOR ag: -1

What do the screens show for `CCS(=O)(=O)N1CCC(NC(=O)C(Cc2cc(OC)ccc2OC)NC(C)=O)CC1` (stereo not given)?
MOR-DOR inv ag: 18; HTR5A inv ag: -33; HTR5A ag: 5; MOR-DOR ag: -3

Results for CC(C)CN(Cc1cc(=O)oc2cc(-c3ccccc3)c(O)cc12)CC(C)C ?
MOR-DOR inv ag: -105; HTR5A inv ag: 10; HTR5A ag: 17*; MOR-DOR ag: 20*

How did CCn1cc(Cl)c(C(=O)N2N=C(c3ccc4ccccc4c3)CC2c2ccccc2O)n1 (stereo not given) do in these assays?
MOR-DOR inv ag: -24; HTR5A inv ag: -43; HTR5A ag: 12*; MOR-DOR ag: 5

What do the screens show for `O=C(NCC(=O)N1CCN(S(=O)(=O)c2ccccc2F)CC1)c1ccc2c(c1)OCO2`?
MOR-DOR inv ag: 12; HTR5A inv ag: -31; HTR5A ag: 12*; MOR-DOR ag: -2

What do the screens show for `O=C(COc1ccc2ccc(=O)oc2c1)NCCCN1CCCC1=O`?
MOR-DOR inv ag: 3; HTR5A inv ag: -8; HTR5A ag: 13*; MOR-DOR ag: -1

How did COc1ccc(-c2nn(-c3ccccc3)cc2C#N)cc1 do in these assays?
MOR-DOR inv ag: -9; HTR5A inv ag: -35; HTR5A ag: 14*; MOR-DOR ag: 2

How did Cn1c(=O)[nH]c(=O)c2[nH]c(CO)nc21 do in these assays?
MOR-DOR inv ag: 3; HTR5A inv ag: 0; HTR5A ag: 0; MOR-DOR ag: -1

How did COc1ccc(C(F)(F)F)cc1N/C=C/c1nnnn1-c1ccc2ccccc2c1 do in these assays?
MOR-DOR inv ag: -4; HTR5A inv ag: -41; HTR5A ag: 12*; MOR-DOR ag: 1

How did Cc1ccc(Nc2cc(C)nn2-c2nc(C)cc(C)n2)cc1 do in these assays?
MOR-DOR inv ag: 11; HTR5A inv ag: -1; HTR5A ag: -2; MOR-DOR ag: -2

What do the screens show for `O=S(=O)(Nc1cccc(-c2ccc(N3CCCCCC3)nn2)c1)c1ccc(C(F)(F)F)cc1`?
MOR-DOR inv ag: -7; HTR5A inv ag: 13; HTR5A ag: 11*; MOR-DOR ag: 1

How did CC(C)Cn1c(SC(C)C(=O)NCC2CCCO2)nc2ccc(Cl)cc2c1=O (stereo not given) do in these assays?
MOR-DOR inv ag: 5; HTR5A inv ag: -6; HTR5A ag: 2; MOR-DOR ag: -1

How did Cc1[nH]c(C)c(S(=O)(=O)N2CCCCC2C)c1C(=O)N1CCCC1 (stereo not given) do in these assays?
MOR-DOR inv ag: 20; HTR5A inv ag: -7; HTR5A ag: -5; MOR-DOR ag: -4

What do the screens show for `O=C(Nc1ccc2c(c1)CCC2)c1cnc(Cl)c(Cl)c1`?
MOR-DOR inv ag: -47; HTR5A inv ag: -29; HTR5A ag: 11*; MOR-DOR ag: 9

How did COc1ccc(CNS(=O)(=O)c2ccc(F)c(C(=O)Nc3ccccc3OC)c2)cc1 do in these assays?
MOR-DOR inv ag: -15; HTR5A inv ag: -23; HTR5A ag: 9.5*; MOR-DOR ag: 3

How did CC(C)c1ccc(-n2nnnc2SCC(=O)NC2CC2)cc1 do in these assays?
MOR-DOR inv ag: 11; HTR5A inv ag: 17; HTR5A ag: -5; MOR-DOR ag: -2

How did COc1ccc(S(=O)(=O)N2CCOC23CCN(S(=O)(=O)c2c(C)cc(C)cc2C)CC3)cc1 do in these assays?
MOR-DOR inv ag: -24; HTR5A inv ag: 8; HTR5A ag: 11*; MOR-DOR ag: 4

How did O=C(CC(Cc1ccccc1)C(=O)O)Nc1ccccc1 (stereo not given) do in these assays?
MOR-DOR inv ag: 18; HTR5A inv ag: -1; HTR5A ag: 0; MOR-DOR ag: -4

What do the screens show for `CCCCNCC1C(Oc2ccc(Cl)cc2)C(=O)N1c1ccccc1C` (stereo not given)?
MOR-DOR inv ag: -80; HTR5A inv ag: 4; HTR5A ag: 12*; MOR-DOR ag: 11

What do the screens show for `COc1ccc(S(=O)(=O)Cc2ccc(C(=O)N3CC(C)CC(C)C3)o2)cc1` (stereo not given)?
MOR-DOR inv ag: 0; HTR5A inv ag: -36; HTR5A ag: 13*; MOR-DOR ag: 0

How did COC(=O)CC1COc2ccccc2N1C(=O)/C=C/c1ccccc1 (stereo not given) do in these assays?
MOR-DOR inv ag: -11; HTR5A inv ag: -8; HTR5A ag: 2; MOR-DOR ag: 2

How did COc1cc(NC(=O)COc2cccc3c2OC(C)(C)C3)cc(OC)c1OC do in these assays?
MOR-DOR inv ag: 1; HTR5A inv ag: -50; HTR5A ag: 14*; MOR-DOR ag: 0

Results for COc1ccccc1N1CCN(C(=O)c2noc(C)c2[N+](=O)[O-])CC1 ?
MOR-DOR inv ag: 6; HTR5A inv ag: 8; HTR5A ag: 9; MOR-DOR ag: -1

Results for C=CCN1C(=O)/C(=N/n2cnnc2)c2ccccc21 ?
MOR-DOR inv ag: 46*; HTR5A inv ag: -7; HTR5A ag: 2; MOR-DOR ag: -8

What do the screens show for `O=C(O)CCC(=O)Nc1ccccc1C(=O)NCCc1ccccc1`?
MOR-DOR inv ag: 9; HTR5A inv ag: 20; HTR5A ag: 12*; MOR-DOR ag: -2

Results for Cc1sc(-c2ccncc2)nc1OC(=O)c1ccc(F)cc1F ?
MOR-DOR inv ag: -7; HTR5A inv ag: -26; HTR5A ag: 9.8*; MOR-DOR ag: 1

How did O=S(=O)(O)c1cc(OS(=O)(=O)c2ccccc2)cc2ccccc12 do in these assays?
MOR-DOR inv ag: 5; HTR5A inv ag: 1; HTR5A ag: 0; MOR-DOR ag: -1

What do the screens show for `COCCN(C(=O)COC(=O)c1ccccc1Cc1ccccc1)c1c(N)n(Cc2ccccc2)c(=O)[nH]c1=O`?
MOR-DOR inv ag: 14; HTR5A inv ag: -14; HTR5A ag: 5; MOR-DOR ag: -2

What do the screens show for `CCC(CC)NC(=O)c1nn(Cc2ccccc2)c(=O)c2ccccc12`?
MOR-DOR inv ag: -35; HTR5A inv ag: -26; HTR5A ag: 9.8*; MOR-DOR ag: 5

How did CCCCNC(=O)C1CCC(CNS(=O)(=O)c2ccc(C)cc2)CC1 (stereo not given) do in these assays?
MOR-DOR inv ag: 8; HTR5A inv ag: 10; HTR5A ag: 2; MOR-DOR ag: -1

What do the screens show for `O=C(CC(Cc1ccccc1)C(=O)O)Nc1ccc(Cl)c(Cl)c1` (stereo not given)?
MOR-DOR inv ag: 0; HTR5A inv ag: -37; HTR5A ag: 10.0*; MOR-DOR ag: 0

What do the screens show for `CCc1ccc(CNC(=O)C(=O)NCC2CCCO2)cc1` (stereo not given)?
MOR-DOR inv ag: -3; HTR5A inv ag: -6; HTR5A ag: 2; MOR-DOR ag: 1

How did O=C(CSC(=S)N1CCOCC1)c1cc2ccccc2oc1=O do in these assays?
MOR-DOR inv ag: 5; HTR5A inv ag: -36; HTR5A ag: 10.0*; MOR-DOR ag: -1
